Data from PubChem BioAssay AID1053173 (Broad Institute, 2014).
In all, about 1,500 compounds went through this assay and about 390 (26%) were called active. How the calls were made is not given here. A selection follows. Results with a measured potency or affinity are listed apart.

target: Histone-lysine N-methyltransferase NSD2 (Homo sapiens) (UniProt O96028); assay: NSD2 methyltransferase inhibitors, dose response, biochemical, AlphaScreen, cherry-picked samples (AID 1053173); conditions: NSD2 H4 peptide methylation, 120 min; series mostly up to 10 µM
Sequence (O96028 whole entry, looked up): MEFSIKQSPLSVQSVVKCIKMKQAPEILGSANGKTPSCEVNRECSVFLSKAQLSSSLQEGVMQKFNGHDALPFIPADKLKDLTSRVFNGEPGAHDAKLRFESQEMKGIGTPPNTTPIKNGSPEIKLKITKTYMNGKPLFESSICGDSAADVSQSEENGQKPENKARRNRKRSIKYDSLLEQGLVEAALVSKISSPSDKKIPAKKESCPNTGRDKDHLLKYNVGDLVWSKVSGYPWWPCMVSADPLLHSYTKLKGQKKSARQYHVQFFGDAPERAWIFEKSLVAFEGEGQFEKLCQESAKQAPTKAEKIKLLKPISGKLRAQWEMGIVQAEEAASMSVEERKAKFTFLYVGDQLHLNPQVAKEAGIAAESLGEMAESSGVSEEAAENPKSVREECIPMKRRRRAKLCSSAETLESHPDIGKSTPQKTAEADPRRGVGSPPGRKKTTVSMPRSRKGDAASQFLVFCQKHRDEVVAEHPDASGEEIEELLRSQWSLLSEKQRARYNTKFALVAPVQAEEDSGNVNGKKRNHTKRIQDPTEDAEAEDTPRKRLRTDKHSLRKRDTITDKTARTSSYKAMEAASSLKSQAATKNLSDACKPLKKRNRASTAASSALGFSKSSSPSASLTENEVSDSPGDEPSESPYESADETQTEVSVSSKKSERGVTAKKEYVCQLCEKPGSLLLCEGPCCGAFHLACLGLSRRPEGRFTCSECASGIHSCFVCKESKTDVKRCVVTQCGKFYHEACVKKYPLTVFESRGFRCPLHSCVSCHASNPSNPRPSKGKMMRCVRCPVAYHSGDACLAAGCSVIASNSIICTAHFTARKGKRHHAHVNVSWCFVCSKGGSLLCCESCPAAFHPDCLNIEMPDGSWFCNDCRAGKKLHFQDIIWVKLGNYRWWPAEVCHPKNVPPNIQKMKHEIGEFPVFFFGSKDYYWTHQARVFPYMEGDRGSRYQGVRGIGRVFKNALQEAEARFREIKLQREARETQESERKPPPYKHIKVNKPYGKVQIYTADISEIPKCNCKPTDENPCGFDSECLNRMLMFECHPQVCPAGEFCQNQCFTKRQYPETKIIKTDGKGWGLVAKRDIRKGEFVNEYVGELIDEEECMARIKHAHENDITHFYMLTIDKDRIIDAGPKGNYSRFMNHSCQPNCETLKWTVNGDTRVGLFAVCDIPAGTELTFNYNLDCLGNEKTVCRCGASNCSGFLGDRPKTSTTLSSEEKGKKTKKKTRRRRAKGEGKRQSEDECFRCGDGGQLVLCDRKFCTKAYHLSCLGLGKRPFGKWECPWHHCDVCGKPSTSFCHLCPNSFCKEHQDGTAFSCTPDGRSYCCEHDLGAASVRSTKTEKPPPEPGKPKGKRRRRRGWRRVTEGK

outcome, inactive:
O=S(=O)(Nc1nc(-c2ccco2)c(-c2ccco2)s1)c1ccc(F)cc1F, O=C(COC(=O)c1cc(S(=O)(=O)N2CCOCC2)ccc1F)c1ccc[nH]1, CCN(CC)C(=O)c1cc([N+](=O)[O-])cc2c1-c1ccc([N+](=O)[O-])cc1C2=C(C#N)C#N, CC(=O)c1cc(-c2ccccc2)n(CC(=O)NC2CCCCC2)c1C, COc1ccc(-c2c3c(nc4sc(C(=O)Nc5cc(C)on5)c(N)c24)CCC3)cc1, N=C1SCC(=O)N1c1ncc(Cc2cccc(Cl)c2)s1, Cc1cccc(OCCC(=O)Nc2ccccc2C(N)=O)c1, CCOC(=O)c1cc(-c2ccc(F)cc2)nc2c1c(=O)[nH]c(=O)n2Cc1ccccc1, Cc1c(C)n(Cc2ccccc2)c2ccc(C(=O)OCCCN(C)C)cc12, CCOC(=O)c1c(C)[nH]c(C)c1C(=O)COC(=O)[C@@H]1CCCN1S(=O)(=O)c1ccc(Cl)cc1, CCn1cnc2c1c(=O)n(CC(=O)O)c(=O)n2Cc1ccccc1, COC(=O)c1c(SCC(=O)Nc2ccc(C)c(C)c2)nc(=O)[nH]c1C, Cc1cc(=O)n(Cc2ccccc2)c(O)c1C#N, COc1ccc(S(=O)(=O)N(C)CC(=O)NCCN2CCOCC2)cc1Cl, c1ccc(CCN2CN=C(Nc3nc4ccccc4s3)NC2)cc1, O=C1CC2(CCCCC2)CC(=O)N1CCc1ccccc1, Nc1ccc(N=Nc2ccccc2O)c(N)c1, O=C(OCc1ccc(Cl)c(Cl)c1)c1cccnc1Cl, CCN1CCN(CCCNC(=O)c2ccc3c(c2)NC(=O)/C(=C\c2cccc(C)c2)S3)CC1, O=C(CN1CCOCC1)Nc1ccc(Oc2ccccc2)cc1, O=C(O)C=C1C2CC3CC(C2)CC1C3, COC(=O)CC1=NN(c2ccc(OC)cc2)C(=O)/C1=C\c1ccc(Cl)cc1, Nc1nonc1C(=O)N/N=C/c1cc2c(cc1[N+](=O)[O-])OCO2, CC(C)(C)C(=O)NC1CC2CCCC(C1)N2C(=O)Nc1ccc(Cl)cc1 (stereo unspecified), COc1ccc2c(C#N)c3ccccn3c2c1, COc1ccc(-c2cn[nH]c2N)cc1, CN(C)CCCN1C(=O)c2cccc3c([N+](=O)[O-])ccc(c23)C1=O, COc1ccc(NS(=O)(=O)c2cccc(C(=O)N3CCCCCC3)c2)cc1, O=C1CC(=O)Nc2cc(S(=O)(=O)Nc3ccc(Cl)c(C(F)(F)F)c3)ccc2N1, CC(=O)NC1=NN(C(C)=O)C(C)(c2cccc([N+](=O)[O-])c2)S1 (stereo unspecified), CCOC(=O)C1(C)CCCN1C(=O)c1cccc(F)c1 (stereo unspecified), CC1(CC(=O)N/N=C/c2cc([N+](=O)[O-])c(O)cc2O)OCCO1, Cc1cc(NC(=O)COC(=O)c2cccc(S(=O)(=O)N3CCOCC3)c2)no1, O=C(CNc1ccc(F)cc1)N/N=C/c1c(O)ccc2ccccc12, O=C(CSc1nc(-c2ccccc2)c(-c2ccccc2)o1)Nc1nnc(-c2ccccc2)s1, C/C(=N\NC(=O)CSc1nc2ccccc2o1)c1ccc(O)cc1, C=CCn1c(-c2ccc(OC)cc2)nc2nc3ccccc3nc21, O=c1[nH]c(CN2CCOCC2)nc2cc(Cl)ccc12, CCOc1cc(/C=C/C(=O)OCC(=O)NCCN2C(=O)CSC2=O)ccc1OCC(C)C, Cc1cccc(-n2c3nc(=O)[nH]c(=O)c-3cc3cc([N+](=O)[O-])ccc32)c1, Cc1c(N=NC2=C(O)CC(C)(C)CC2=O)c(=O)n(-c2ccccc2)n1C, Cc1c(NC(=O)CN2C(=O)C(=O)c3ccccc32)c(=O)n(-c2ccccc2)n1C, C/C(=C\C(=O)c1cccnc1)Nc1ccc(O)cc1, COc1ccc(CCNC(=O)CN2C(=O)C(=O)N(C3CCCC3)C2=O)cc1OC, CN(C)Cc1csc(NC(=O)Nc2cccc(Cl)c2)n1, Cn1c(N2CCCC2)nc2c1c(=O)n(Cc1ccc(Cl)cc1)c(=O)n2C, COCCN(C(=O)CCC(=O)Nc1cc(C)on1)C(C(=O)NC(C)(C)C)c1ccccc1Cl (stereo unspecified), COc1ccc(Cc2ccccc2C(=O)O)cc1, COc1ccc(C(C[N+](=O)[O-])c2c(C)[nH]n(-c3ccccc3)c2=O)cc1 (stereo unspecified), O=C(NNS(=O)(=O)c1ccc(F)cc1F)c1csc(-c2cccnc2)n1, O=C(COc1ccccc1O)NCCN1CCOCC1, Cc1nn2c3ccccc3n(CCN3CCCCC3)c2nc1=O, O=C(CCc1ccccc1)NCCCN1CCOCC1, O=C(NCCN1CCCCC1)/C(=C/c1ccco1)NC(=O)c1ccccc1, O=C(NCCCN1CCCC1=O)Nc1ccc(Cl)cc1Cl, O=C(O)Cc1sc(NC2CCCCC2)nc1-c1ccc(Cl)cc1, Cn1c(=O)c2c(nc(CN3CCC(C(N)=O)CC3)n2Cc2ccccc2Cl)n(C)c1=O, Cc1ccc(-n2c(C)c(C)c3c(N)ncnc32)cc1, CC(=O)c1ccc(-n2c(-c3cc(-c4ccco4)[nH]n3)n[nH]c2=S)cc1, Cc1cc(=O)[nH]c(COc2ccccc2)n1, COC(=O)COc1ccc(S(=O)(=O)NCC2CCCO2)cc1Cl (stereo unspecified), Cc1ccc(Nc2nc(-c3ccc(O)c(O)c3)cs2)nc1, CCOC(=O)c1sc(NC(=O)COc2ccc3c(c2)OCO3)nc1C, COc1ccccc1OCCOc1ccc(/C=C2\C(=N)N3N=C(S(C)(=O)=O)SC3=NC2=O)cc1, O=C(C=Cc1ccccc1)c1cc(Br)ccc1O, Cc1sc2ncnc(SCC(=O)Nc3ccc(CN4CCCC4)cc3)c2c1C, Nc1nc(O)c(Sc2ccccc2[N+](=O)[O-])c(=O)[nH]1, Nn1cnnc1N/N=C/c1ccc(Cl)c([N+](=O)[O-])c1, Cc1c(-c2ccc(/C=N/NC(=O)C(=O)Nc3ccccc3F)o2)cccc1[N+](=O)[O-], CC1CCC2C(C1)c1sc(=O)[nH]c1SC2(C)C (stereo unspecified), COc1ccc(-n2ncc3c(NCCCn4ccnc4)ncnc32)cc1, N#Cc1ccccc1OCC(=O)OCC(=O)N1CCN(C(=O)c2ccco2)CC1, CCCC(=O)Nc1cc(C)cn(Cc2c(F)cccc2Cl)c1=O, COc1ccc(-n2nnnc2SCC(=O)c2ccc3c(c2)OCCO3)cc1, COc1ccc(OCC(=O)NNc2c3ccccc3nc3ccccc23)cc1, CCOC(=O)N1CCN(C(=S)NCCOC)CC1, O=C(CC1(O)C(=O)Nc2cc(Cl)cc(Cl)c21)c1ccncc1 (stereo unspecified), O=C(c1ccc(S(=O)(=O)N2CCOCC2)cc1)N(c1cccc(Cl)c1)C1C=CS(=O)(=O)C1 (stereo unspecified), NS(=O)(=O)c1ccc(S(=O)(=O)N2CCN(C3CCCC3)CC2)cc1, Cc1ccc(C(=O)C2CCN(S(=O)(=O)c3ccc(C(=O)O)cc3)CC2)cc1, O=C(NCc1ccc(Cl)cc1)c1ccc(S(=O)(=O)N2CCCCC2)cc1, Cc1cccc(NC(=S)N2CCN(c3ccccc3F)CC2)c1C, CC1CCCN(S(=O)(=O)c2ccc(NC(=O)CN3CCN(C)CC3)cc2)C1 (stereo unspecified), CC(C)c1ccc(S(=O)(=O)N2CCN(CC(=O)Nc3ccc(Cl)cc3F)CC2)cc1, CCc1cc(OCCN2C(=O)NC(C)(C)C2=O)ccc1Cl, S=C1NCN(Cc2ccco2)CN1CCc1ccccc1, Cc1ncc(CO)c2c1Oc1nc(-c3ccccc3)nc(SCC(=O)N3CCOCC3)c1C2, CCOC(=O)C(CCCP(=O)(c1ccccc1)c1ccccc1)(NC(C)=O)C(=O)OCC, O=C(Cn1cc(C(F)(F)F)ccc1=O)Nc1ccc2c(c1)OCCO2, Cc1ccc(Nc2nnc(SCC(=O)Nc3ccc(S(=O)(=O)N4CCOCC4)cc3)s2)cc1, CCN(CC)c1ccc(NC(=O)COC(=O)c2ccc3ccccc3n2)cc1, COC(=O)C(C)(C)NC(=O)c1cccs1, COc1ccc(OC)c(-c2csc(-c3cccs3)n2)c1, CCOC(=O)c1ccc(S(=O)(=O)N2CCN(c3ccccn3)CC2)cc1, COc1ccc(NC(=O)CN2CCN(S(=O)(=O)N3CCCCCC3)CC2)cc1, O=C(Nc1ccccc1)OCCCCOC(=O)Nc1ccccc1, CCc1nc2ccc(C)cc2c(C(=O)NC2CCCCC2C)c1C (stereo unspecified), O=C(O)c1ccccc1NS(=O)(=O)c1ccc2ccccc2c1, CCOc1ccccc1Nc1nnc(SCc2ccc(C(=O)OC)o2)s1, COCCNC(=O)c1ccc(CN2CCc3ccccc3C2)cc1, Cc1ccc(C(=O)Cn2cc([N+](=O)[O-])nc2C)cc1, CC(C)(C)C1CCC2(CC1)C(Nc1cccc(C(F)(F)F)c1)=NC(=S)N2CC#N (stereo unspecified), COc1ccc(CCC(=O)NCCOc2ccccc2Cl)cc1, CSc1nsc(SCC(=O)Nc2cccc(NC(C)=O)c2)n1, Cc1cccnc1NC(=O)c1ccc(S(=O)(=O)N2CC(C)OC(C)C2)cc1 (stereo unspecified), O=C1CCCC(O)=C1N=Nc1cccc(C(=O)O)c1, O=C(NNC(=O)c1cccs1)c1ccc(Cl)c([N+](=O)[O-])c1, O=C(CNC(=O)c1ccco1)NCC(=O)OCc1ccccc1Cl, O=C(CC(=O)NCCc1ccccc1)NCCc1ccccc1, CC(C)CC(=O)N1CCC(O)(CS(=O)(=O)Cc2ccccc2Cl)CC1, COc1ccccc1C(=O)NNC(=O)Cc1ccccc1
